Experimental data from PubChem BioAssay (NCI).
About 79,000 compounds went through this panel and 15% of them were active in at least one assay; those are over-represented in the sample as a whole. Cut-off read from the data, not from the text of the source: active = growth inhibition above about 70%; inactive = the rest.

Assays:
[1] = NCI Yeast Anticancer Drug Screen. Data for the rad50 strain (AID 155);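 note: 0% = growth of vehicle-only cultures of the same strain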; settings: S. cerevisiae rad50 strain growth inhibition; at 50.0 µM; stronger effect = higher value
In short: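 Compounds were tested on a yeast strain with an engineered DNA damage repair alteration; the reported value is growth inhibition normalised to vehicle treatment.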

[2] = NCI Yeast Anticancer Drug Screen. Data for the mec2-1 strain (AID 157); settings: S. cerevisiae mec2-1 strain, at 50.0 µM, stronger effect = higher value
In short: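 Yeast mec2-1 mutant treated with compound. Readout: growth inhibition vs vehicle controls.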

[3] = NCI Yeast Anticancer Drug Screen. Data for the sgs1 mgt1 strain (AID 161);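 note: 0% = growth of cultures given vehicle only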; settings: S. cerevisiae sgs1 mgt1 strain, at 50.0 µM, stronger effect = higher value
In short: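 Genetically altered yeast, compound exposure, growth inhibition relative to vehicle.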

[4] = NCI Yeast Anticancer Drug Screen. Data for the cln2 rad14 strain (AID 165);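 note: 0% = growth equal to vehicle treated cultures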; settings: S. cerevisiae cln2 rad14 strain, at 50.0 µM, stronger effect = higher value
In short: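 cln2 rad14 yeast strain; compound exposure; growth inhibition read vs vehicle controls.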

[5] = NCI Yeast Anticancer Drug Screen. Data for the bub3 strain (AID 167); settings: S. cerevisiae bub3 mutant strain, at 50.0 µM, stronger effect = higher value
In short: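 Growth of a checkpoint-deficient yeast mutant is measured after compound exposure. Values represent inhibition relative to vehicle.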

[6] = NCI Yeast Anticancer Drug Screen. Data for the mlh1 rad18 strain (AID 175); settings: S. cerevisiae mlh1 rad18 strain growth inhibition; at 50.0 µM; stronger effect = higher value
In short: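 Yeast w/ defined DNA-repair lesions; compound exposure; growth vs vehicle controls → % inhibition.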

Measured: growth inhibition

c1ccc(N=C2SC(c3ccccc3)CN2C23CC4CC(CC(C4)C2)C3)cc1 (stereo unspecified)
inactive: [1] -18.4% | [2] -6.5% | [3] -38% | [4] -64.5% | [5] -1.2% | [6] -9.8%

COc1ccccc1N1C(=O)C2C3c4ccccc4C(OC(C)=O)(c4ccccc43)C2C1=O (stereo unspecified)
inactive: [1] -19.8% | [2] -13.6% | [3] 4.25% | [4] 3.4% | [5] -14.8% | [6] 12.9%

CCOc1ccccc1C(=O)OCCCc1ccccc1
inactive: [1] -1% | [2] 9.15% | [3] 7.1% | [4] -2.25% | [5] 25.2% | [6] 15.4%

NC(=S)N/N=C1/CCCC/C1=N/O
inactive: [1] 46.1% | [2] 33.1% | [3] 36.2% | [4] -0.15% | [5] 25.2% | [6] -6.35%

O=C(Nc1ccc(Cl)cc1)Nc1nnc2nc(C3(c4nc5nnc(NC(=O)Nc6ccc(Cl)cc6)n5[nH]c4=O)CCCC3=O)c(=O)[nH]n12
inactive: [1] -23.3% | [2] -19.5% | [3] -11.7% | [4] -32.2% | [5] 10.9% | [6] -2.75%

COC(=O)/C=C/C(=O)OC
inactive: [1] 9.75% | [2] 14.4% | [3] 19.4% | [4] 9.3% | [5] 9.45% | [6] 6.6%

CC1CCC(=O)N1C (stereo unspecified)
inactive: [1] -19.1% | [2] -1.35% | [3] -16.1% | [4] -21.6% | [5] -0.45% | [6] -9.5%

O=C(O)c1ccc(O)c(Cl)c1
inactive: [1] 14.2% | [2] 5.8% | [3] -7.85% | [4] -22.2% | [5] 9.25% | [6] 25.4%

CC(=O)OC1CCC2(C)C(=CCC3C2CCC2(C)C3CCC23OCCS3)C1 (stereo unspecified)
inactive: [1] 34.5% | [2] 3.4% | [3] 9.35% | [4] 9.1% | [5] -4.35% | [6] 8.5%

CCOC(=O)C(c1ccccc1)N(CCCN(CC)CC)c1ccccc1 (stereo unspecified)
inactive: [1] -10.8% | [2] -3.25% | [3] 1.6% | [4] -9.1% | [5] 5.15% | [6] 0.45%

CC1=NN(C(=O)CC(=O)NC(=O)CC(=O)Nc2ccccc2F)C(=O)C1N=Nc1ccc([N+](=O)[O-])cc1 (stereo unspecified)
inactive: [1] 20.5% | [2] 22.6% | [3] 30% | [4] 16.3% | [5] 12.1% | [6] 8.2%

O=S(=O)(O)c1cc(O)c2ccc3c(S(=O)(=O)O)cc(S(=O)(=O)O)c4ccc1c2c34
inactive: [1] -11.7% | [2] -23.1% | [3] -2.85% | [4] 6.8% | [5] 10.6% | [6] 3.75%

Cc1cc2c(cc1Cl)SSc1cc(Cl)c(C)cc1S(=O)(=O)Nc1nc(N)nn1C(O)n1nc(N)nc1NS2(=O)=O
inactive: [1] 7.65% | [2] 11.4% | [3] 9.1% | [4] 20.7% | [5] 30.4% | [6] 0.45%

CCCCC1=C(C)C/C(=N/Nc2ccc([N+](=O)[O-])cc2[N+](=O)[O-])C(C)C1CCCC (stereo unspecified)
inactive: [1] 3.7% | [2] 2.8% | [3] -13.6% | [4] 8.15% | [5] 3.3% | [6] 21.9%

COc1ccccc1CNCCCCCCNCCSSCCNCCCCCCNCc1ccccc1OC
inactive: [1] 6.55% | [2] 5.1% | [3] 7.4% | [4] -36.7% | [5] -2.35% | [6] 32.5%

OC(Cc1ccccc1)c1ccccc1 (stereo unspecified)
inactive: [1] -21.9% | [2] -19.8% | [3] -24.8% | [4] 16.2% | [5] -5.15% | [6] 1.5%

CCS(=O)(=O)c1ccc(NC(=O)OCc2ccccc2)cc1
inactive: [1] 12.1% | [2] 23.4% | [3] 22.4% | [4] -4.4% | [5] 25.5% | [6] -2.4%

COc1ccc([N+](=O)[O-])cc1N=NN(C)C
inactive: [1] -1.9% | [2] -11.7% | [3] -10.8% | [4] -6.3% | [5] -5.8% | [6] -8.45%

Cc1ccccc1NC(=O)CSc1nnc(-c2ccc(N=Cc3ccc(Cl)cc3)cc2)o1
inactive: [1] -13.6% | [2] -30.9% | [3] 1.9% | [4] -4.75% | [5] -30% | [6] -17.8%

CC(C)OC(=O)NCc1cccs1
inactive: [1] -10.1% | [2] -2.6% | [3] 6.7% | [4] -92.8% | [5] 1.7% | [6] -11.1%

COc1ccc(CNc2nc3ccccc3nc2C(=O)O)cc1OC
inactive: [1] 1.9% | [2] 18.6% | [3] 4.4% | [4] 7.25% | [5] 9% | [6] -12.5%
